Out of some 300,000 compounds screened, about 37,000 (12%) were called active. This excerpt belongs to a sample that is enriched for actives. Values without a mark were called inactive. No stated cut-off is given here; in the data, active means max response mostly above about 13% (no sharp cut-off); inactive means mostly below about 14%.

This experiment in a line: Cycloheximide Counterscreen for Small Molecule Inhibitors of Shiga Toxin. Further: read at 38.3 µM for the half of the compounds with a filed dose; 0% is about no effect. The settings on record: cell reporter, cycloheximide protein synthesis inhibition counterscreen; active compounds read high. In general terms: A counterscreen serves to expose hits that act by an unwanted route or on another target.
Take `O=C(CSc1ccc(-c2ccccc2)nn1)NCC1CCCO1` (stereo not given): the max response was 8.54%. As for `O=C(O)c1cc(S(=O)(=O)N(Cc2ccccc2)c2ccccc2)ccc1Cl`, the figure is -0.844%; as for `CC(C)C(=O)N1CCC2(CC1)Oc1ccc(F)cc1C(=O)C21CC(c2ccccc2)=NO1` (stereo not given), -2.77%. As to `Fc1ccc(/C=N/Nc2nc(-c3cccnc3)nc3ccccc23)cc1`, the max response is 46.2% (active). As for `N#Cc1nc(Cc2cccc3ccccc23)oc1NCc1ccc2c(c1)OCO2`, the max response was -2.28%. As for `COc1ccc(NC(=O)CCCN2C(=O)C(c3ccccc3)Oc3cccnc32)cc1` (stereo not given), the figure is 21.3%; as for `COc1ccc(NC(=O)C/C(C)=N/NC(=O)c2cnccn2)cc1Cl`, 53.7% (active); as for `CCC(=O)c1ccc(N2CCN(C(=O)c3cc([N+](=O)[O-])ccc3F)CC2)c(F)c1`, -0.539%. Take `N#C/C(=C\c1ccc(-c2cccc([N+](=O)[O-])c2)o1)C(=O)NCCN1CCOCC1`: the max response is 2.05%. On to `CCOc1ccccc1Nc1nnc(SCc2ccc(C(=O)OC)o2)s1`, for which the max response was -4.31%. Consider `CCCCC1(C(=O)OCC)NC(c2ccc(O)cc2)C2C(=O)N(c3ccccc3)C(=O)C21` (stereo not given), for which the max response was -1.77%.

`O=C(Nc1ccccc1F)c1ccccc1-c1ccc(C(F)(F)F)cc1`: the max response is -2.22%. Take `CCOc1ccc(CN(C)C(=O)c2ccc(=O)[nH]c2)cc1`: the max response was -4.67%. Turning to `Cc1ccc(-c2noc(CNC(=O)c3ccoc3C)n2)cc1`, the max response was 11%.

In the case of `C=C(C)C1CC=C(C)C(O)C1` (stereo not given), the max response was 7.86%. With `Cc1ccccc1NC(=O)c1cc(S(=O)(=O)N2CCOCC2)cs1`, the max response is 1.05%. As for `CC(=O)Nc1cccc(/C(C)=N/NC(=O)c2ccccc2Cl)c1`, the max response is 8.8%. With `COc1ccc(NC(=O)CCN2C(=O)/C(=C/c3ccc4c(c3)OCO4)SC2=S)cc1`, the max response is -1.34%. `CN(CCO)c1ccc(/C=N/Nc2nncc3ccccc23)cc1`: the max response is 26.2% (active). For `CCOc1cccc2c1OC1(CCCCC1)N1N=C(c3cccnc3)CC21` (stereo not given), the max response was 40.7% (active). On to `COc1ccc(N2CCN(C(=O)C3CCN(C(=O)c4ccccc4Cl)CC3)CC2)cc1`, for which the max response is 0.346%.

As for `CC(C)Oc1ccc(/C=N/NC(=O)c2nnn(-c3nonc3N)c2CN(C)C2CCCCC2)cc1`, the max response is -0.539%. For the molecule `O=C1COc2ccc(S(=O)(=O)Nc3ccc(OC(F)(F)F)cc3)cc2N1`, the max response is -6.66%. As to `O=C(Nc1cccc(-n2cnnn2)c1)c1cccnc1`, the max response was -4.68%. As for `COc1cccc(/C=C2/SC(=S)N(CC(=O)NC3C=CS(=O)(=O)C3)C2=O)c1` (stereo not given), the figure is 8.26%; as for `COc1ccc(C(=O)NC2=NCCS2)c(OC)c1`, 32.6% (active). For `COC(=O)c1ccc(NC(=S)Nc2cccc(C)n2)cc1`, the max response is 10.2%. Consider `Cc1ccc(S(=O)(=O)Cc2cc(-c3ccc(Cl)cc3)no2)cc1`, for which the max response is 0.779%. As for `O=C(NCCc1csc(-c2ccccc2)n1)c1ccccc1F`, the figure is 17.6% (active); as for `COc1ccccc1C1CCN(c2ccc([N+](=O)[O-])cn2)CC1`, 4.09%; as for `CCC(C)Cn1c(O)cc2nn(-c3nc4ccccc4s3)c(=O)c-2c1C` (stereo not given), 3.42%. Take `CC(=O)NC(=S)Nc1ccc(NC(=S)NC(=O)c2ccc([N+](=O)[O-])cc2)cc1`: the max response is 10.5%. As for `CCC(C)(C)c1ccc(OCC(=O)N(C)C)c(C(C)(C)CC)c1`, the figure is -3.16%; as for `CN(C)[C@@H]1C(=O)C(C(N)=O)=C(O)[C@@]2(O)C(=O)C3=C(O)c4c(O)ccc(Cl)c4[C@@H](O)[C@H]3C[C@@H]12`, 3.73%; as for `CC1CCN(C(=O)c2ccc(CSc3ccc(Cl)cc3)cc2)CC1`, -3.83%. `COc1ccc(Nc2nc(Cl)nc(NCc3ccco3)n2)cc1`: the max response was 5.68%. As to `CCOCCCNCc1cc(Br)ccc1OCC`, the max response was 1.32%. Take `O=C(COC(=O)c1n[nH]c2ccccc12)NCc1ccccc1`: the max response was 7.3%.

As to `COc1ccc(S(=O)(=O)Nc2ccc3c(c2)OCO3)cc1Cl`, the max response is 1.12%. Take `O=C1CCNCCN1[C@H](CO)Cc1ccccc1`: the max response was -1.44%.

Turning to `CCOc1ccc(C(=O)Nc2cccc(-c3ccc4nncn4n3)c2)cc1`, the max response was -0.39%. For the molecule `O=C(CN1CCN(c2ccccn2)CC1)Nc1ccc(Br)cc1`, the max response is -4.91%. In the case of `COC(=O)[C@@H](NC(=O)NCc1cccc(OC)c1)C(C)C`, the max response is -2.02%.

In the case of `COc1ccc(Cc2n[nH]c(=S)n2NC(=O)Nc2ccc(C)cc2)cc1`, the max response was 37.1% (active).

For `COc1ccc(N2CCN(C(C)=C3C(=O)c4ccccc4C3=O)CC2)cc1`, the max response is 40.7% (active). As for `C[C@H](NC(=O)NCCc1ccccc1)C(=O)O`, the figure is -6.82%; as for `COc1cc(C(=O)N/C(=C\c2cn(C)c3ccccc23)C(=O)N2CCOCC2)cc(OC)c1OC`, -5.05%; as for `Cc1ccc(S(=O)(=O)N(C)CC(=O)OCC(=O)Nc2ccccc2)cc1`, 3.68%. Take `Cc1cccc2c1-c1sc(C(=O)NCCCN3CCc4ccccc4C3)cc1CO2`: the max response was 1.19%. With `COc1cc(/C=C/C(=O)O)cc(S(=O)(=O)Nc2ccccc2C(=O)NCCc2ccccc2)c1OC`, the max response is 41.8% (active).

For `Cc1c(CN2CCCC(C(=O)c3cccc(Cl)c3)C2)c(=O)n(-c2ccccc2)n1C` (stereo not given), the max response is -3.35%.

With `Cc1ccc(NNC(=O)c2cccs2)cc1Cl`, the max response is 9.69%. Take `CC(=O)NCCC(=O)Nc1nc(-c2ccc3c(c2)OCCO3)cs1`: the max response was 36.2% (active). On to `C=CCOC(=O)C1=C(C)N=C2SCCC(=O)N2C1/C=C/c1ccccc1OC` (stereo not given), for which the max response is -1.27%. As for `O=C(CCc1n[nH]c(=O)[nH]c1=O)N/N=C/c1ccc(Br)o1`, the figure is -9.24%. Consider `CCOc1cccc(NC(=O)C2CCCN(S(=O)(=O)c3ccc(OC)cc3)C2)c1` (stereo not given), for which the max response is 2.3%. For the molecule `CC1CCCN(S(=O)(=O)c2ccc(-c3ccc(=O)[nH]n3)o2)C1` (stereo not given), the max response was -2.93%. With `O=C(Nc1ccc2oc(-c3ccc4ccccc4c3)nc2c1)c1cccs1`, the max response was 42.5% (active). As to `Cc1ccc(NN=Nc2nc3c([nH]2)c(=O)n(C)c(=O)n3C)cc1`, the max response is 11.7%. Turning to `CC(C)(C)n1nnnc1C(c1ccccc1F)N1CCN(C(=O)c2ccco2)CC1` (stereo not given), the max response is -1.72%.

The record behind these values is PubChem BioAssay AID2314 (National Center for Advancing Translational Sciences (NCATS), 2010).
